40 molecules from PubChem BioAssay (NCATS) can be followed below.

Each structure is given as a SMILES string. Active and inactive are the calls of the source. Calls follow the shape of the dose curve; as a rule, active = well fitted activation curve with a large enough effect; inconclusive = small, poorly fitted or top-dose-only effect; inactive = flat fitted curve, though single readings scatter.

This experiment in a line: Confirmation and Secondary Assay for Modulators of Hemoglobin Beta Chain Splicing at IVS2 654 locus (AID 910).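 Also: HeLa cells stably carrying EGFP split by mutant beta-globin IVS2-654 intron.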 The settings on record: HeLa EGFP-654 splicing reporter, GFP fluorescence, 48 h; series mostly up to 46.1 µM. From the text:
NIH Chemical Genomics Center [NCGC] NIH Molecular Libraries Screening Centers Network [MLSCN] MLSCN Grant: 1 X01 MH080684-01 PI Name: Dr. Ryszard Kole NCGC Assay Overview: Modulation of Alternative Splicing as Therapy Abnormal splicing is associated with a number of diseases, including cancer and genetic diseases such as cystic fibrosis, muscular dystrophy and beta-thalassemia. Alteration of disease associated splicing patterns provides a promising target for treatment. […] Mutations in the second intron of the b-globin gene at positions 654 or 705 are clinically relevant and cause mis-splicing which results in an out of frame gene product. […] EGFP-654 HeLa Cells as screen system. HeLa cell lines were stably transfected with a construct in which the EGFP (enhanced green fluorescent protein) cDNA was interrupted by the second intron of the beta-globin gene (IVS2-654). The ISV2 intron contains mutations which cause mis-splicing of EGFP and premature termination of EGFP which results in a nonfluorescent protein product. […] Expression of the transgene was driven by the CMV promoter. We concluded that a low molecular weight compound, which restored correct splicing of intron 2 would also generate functional EGFP protein, resulting in a fluorescent signal. Thus, the HeLa cells that express the EGFP-654 construct can be used for high throughput screening of a chemical library.
NCGC Assay Protocol Summary: Confirmatory Screening. Freshly thawed HeLa EGFP-654 cells were seeded in 5 ul of optimem media (Invitrogen) containing 2 % fetal calf serum (Hyclone) and 1x penicillin/streptomycin (Invitrogen) at a concentration of 500 cells per well in 1536-well plates. Cells were incubated overnight at 37C in 5% CO2. The next day, cells were treated with DMSO, 500 nM antisense ISV2 654 PNA control oligo, or library compound and allowed to grow at 37C in 5% CO2 for 2 days. The PNA oligo blocked the mutation site in the intron and allowed proper (wild type) splicing to occur, resulting in full length EGFP expression and also allowed for optimization of the assay parameters. Plates were read in the Acumen Explorer (TTP Labtech) using 488 nm laser excitation and 500-520 nm emission PMT filter in a 1 x 8 uM capture mode. Fluorescnet objects ranging in size from 5 to 250 uM were measured and the total peak GFP intensity for each well was used for data analysis. Keywords: Thalassemia, beta-thalassemia, beta-globin, EGFP, ISV2 654, ISV2 705, SSO, PNA, antisense, splicing, MLSMR, MLSCN, NIH Roadmap, qHTS, NCGC
For the molecule `CCn1cc(C(=O)O)c(=O)c2cc3c(cc21)OCO3`, the result was inactive.
The same measure for `FC(F)(F)c1ccccc1-n1ccnc1`: “inactive”; for `C[N+](C)(C)CCOC(N)=O`: “inactive”.
The same measure for `CCN(CC)CC(=O)Nc1c(C)cccc1C`: “inactive”; for `CN1CCN(CC(=O)N2c3ccccc3C(=O)Nc3cccnc32)CC1`: “inactive”.
The same measure for `Cc1ccc(Cl)c(Nc2ccccc2C(=O)O)c1Cl`: “inactive”; for `CNCCCN1c2ccccc2CCc2ccccc21`: “inactive”.
As to `CCCC(C(=O)OCCN(CC)CC)(c1ccccc1)c1ccccc1`, the molecule was classed as inactive.
For the molecule `CN(C)C(=O)Oc1cccc([N+](C)(C)C)c1`, the molecule was classed as inactive.
In the case of `Nc1nc(N)c2nc(-c3ccccc3)c(N)nc2n1`, the result was inactive.
With `NC(=O)N1c2ccccc2C=Cc2ccccc21`, the molecule was called inactive.
As for `Cc1ccc(/C(=C\CN2CCCC2)c2ccccn2)cc1`, the molecule was classed as inactive.
The same measure for `CC(=O)Nc1nnc(S(N)(=O)=O)s1`: “inactive”; for `COC(=O)C1=C(C)NC(C)=C(C(=O)OCCN(C)Cc2ccccc2)C1c1cccc([N+](=O)[O-])c1` (stereo not given): “inactive”.
To `CCCN(CCC)C(=O)C(CCC(=O)O)NC(=O)c1ccccc1` (stereo not given) belongs “inactive”.
To `CN(C)CCCN1c2ccccc2Sc2ccc(C(F)(F)F)cc21` belongs “inactive”; to `Cc1ccc(S(=O)(=O)NC(=O)NN2CCCCCC2)cc1`, “inactive”.
For the molecule `CN(C)CCN(Cc1cccs1)c1ccccn1`, the molecule was classed as inactive.
The same measure for `CCCCNc1ccc(C(=O)OCCN(C)C)cc1`: “inactive”.
To `CN(C)C(=O)Oc1ccc[n+](C)c1` belongs “inactive”; to `CCCNC(C)C(=O)Nc1ccccc1C` (stereo not given), “inactive”; to `CC(C)(Oc1ccc(CCNC(=O)c2ccc(Cl)cc2)cc1)C(=O)O`, “inactive”.
To `CN(C)CCOC(=O)COc1ccc(Cl)cc1` belongs “inactive”; to `c1ccc2c(c1)CCCC2C1=NCCN1` (stereo not given), “inactive”; to `CN1CCN(C2=Nc3ccccc3Oc3ccc(Cl)cc32)CC1`, “inactive”.
Turning to `OC(CCN1CCCCC1)(c1ccccc1)C1CCCCC1` (stereo not given), the call was inactive.
The same measure for `CCN(CC)CCNC(=O)c1cc(S(C)(=O)=O)ccc1OC`: “inactive”; for `CC(N=C(NC#N)Nc1ccncc1)C(C)(C)C` (stereo not given): “inactive”; for `CN/C(=C\[N+](=O)[O-])NCCSCc1ccc(CN(C)C)o1`: “inactive”.
As to `C[n+]1cc2c3c(ccc2c2ccc4cc5c(cc4c21)OCO5)OCO3`, the outcome was inactive.
The same measure for `CCCCCN(CCCCC)C(=O)C(CCC(=O)O)NC(=O)c1ccc(Cl)c(Cl)c1` (stereo not given): “inactive”; for `CN(C)CCCN1c2ccccc2Sc2ccccc21`: “inactive”.
The same measure for `CCN(CC)CCNC(=O)c1ccc(NC(C)=O)cc1`: “inactive”; for `CC(C)(C)NCC(O)c1cc(O)cc(O)c1` (stereo not given): “inactive”; for `CCCCNC(=O)NS(=O)(=O)c1ccc(C)cc1`: “inactive”.
The same measure for `Cc1scc2c1N(C(=O)CN1CCN(C)CC1)c1ccccc1NC2=O`: “inactive”; for `CC(=O)OC(C)C[N+](C)(C)C` (stereo not given): “inactive”.
In the case of `CCCOc1ccccc1-c1nc2n[nH]nc2c(=O)[nH]1`, the molecule was called inactive.
Take `CCN(CC)CCOCCOC(=O)C1(c2ccccc2)CCCC1`: the result was inactive.
The same measure for `CC(C)NNC(=O)c1ccncc1`: “inactive”.
